Over roughly 68,000 sequences, “fluorescence intensity (a.u.)” has its median near 9,100; the highest 2% begin near 16,000. Only a selection was taken, and the highest values are over-represented in it overall.

For the assay, the target named is OsWRKY34 (Oryza sativa, UniProt Q0JBA9 1-250). Kind of assay: protein-binding microarray (RPBM); PBS, 2% BSA, 51.3 ng/ul salmon testes DNA, 50 uM zinc acetate, 200 nM TF, 25 C, 1 h; high values mean tight binding. The conditions noted are these: protein: recombinant; tags: N-terminal polyhistidine and DsRed monomer fusion (pET32a); label: CyDye5-dUTP incorporated in the synthesized complementary strand; 3' TTTTT single-stranded linker to array surface; dsDNA, one strand shown. The method in brief: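 For the binding signal, per-feature fluorescence intensity was read in arbitrary units on an Axon 4000B scanner. Before scanning, a 2% BSA-blocked custom Agilent array made double-stranded with Cy5-dUTP was washed after 1 h at 25 °C with 200 nM protein and 50 µM zinc acetate. The proteins were Ni–NTA-purified transcription factors with N-terminal polyhistidine and DsRed fusions, expressed in E. coli BL21-CodonPlus.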
Chain of OsWRKY34 (Q0JBA9 entry or part of it): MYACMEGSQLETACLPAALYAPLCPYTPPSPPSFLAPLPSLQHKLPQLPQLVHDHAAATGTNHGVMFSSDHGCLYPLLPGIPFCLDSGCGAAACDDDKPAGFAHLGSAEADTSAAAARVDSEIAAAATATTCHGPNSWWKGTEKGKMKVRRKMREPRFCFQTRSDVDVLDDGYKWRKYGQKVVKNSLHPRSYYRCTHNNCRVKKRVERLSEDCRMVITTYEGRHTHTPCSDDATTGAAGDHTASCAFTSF
With “AAATTCAAACTAGTTTCTACATAGCCTCTTTTCTCTATTTCGGAGTCACCTAGTGCAG”, the binding signal was 10900 fluorescence intensity (a.u.).

Consider “TGTTTATTTTTTTCGTTAAATTTGATTGTTTCCATTTGCACGGAGTCACCTAGTGCAG”, for which the binding signal is 9770 fluorescence intensity (a.u.).

Regarding “ACCCGCCCCTGCTGCTCACCGCTCCAGCCTCCGCTCATCCCGGAGTCACCTAGTGCAG”, the binding signal was 8790 fluorescence intensity (a.u.).

Turning to “AGTTTTATCCTGGGTTTGTGTTTGGTGCTGTTCTTGCGTGCGGAGTCACCTAGTGCAG”, the binding signal is 10200 fluorescence intensity (a.u.).

On to “CGTCTCTTTTATCCTTCTTTTTTTTCCCATTTTTCTTTTTCGGAGTCACCTAGTGCAG”, for which the binding signal is 11900 fluorescence intensity (a.u.).

Consider “CCGCTGCTGTTTTCTTTTCTTTTGTAAGTGTGTAACGTTACGGAGTCACCTAGTGCAG”, for which the binding signal is 9400 fluorescence intensity (a.u.).

“GGTTGGTTTCTTTCGTTGGATTGTTTCGAGCCAGGGTTTCCGGAGTCACCTAGTGCAG”: the binding signal is 16900 fluorescence intensity (a.u.).

Take “TTGGATTGGTTTCTTTCTGCTCTGTTGCAGCTCCGTTGTCCGGAGTCACCTAGTGCAG”: the binding signal is 9560 fluorescence intensity (a.u.).

For “CGTTATTCCGCTGTTGTTTTTTTTTTCTTTTGTAAGTATGCGGAGTCACCTAGTGCAG”, the binding signal was 17500 fluorescence intensity (a.u.).

On to “AGGGTTTTTTTTGTCACTTTCGTTGTCAGTTTCTTTTTTCCGGAGTCACCTAGTGCAG”, for which the binding signal is 14100 fluorescence intensity (a.u.).

Consider “GGCGGATTTCGGTTTCTTCGTGTGTTTGTTGGTTGCGTTGCGGAGTCACCTAGTGCAG”, for which the binding signal was 12700 fluorescence intensity (a.u.).

Regarding “TGAGTTTGTTTGCTGGGTTGGTTCGTGCGTTTTCTTGGATCGGAGTCACCTAGTGCAG”, the binding signal was 18800 fluorescence intensity (a.u.).

Regarding “CTTGGTGGTTCTTTTCTTCTTCTAGATTTATCCCCATTTTCGGAGTCACCTAGTGCAG”, the binding signal is 16700 fluorescence intensity (a.u.).

Consider “CCATTTAGATTGGTGCCATTTTAAACTATATCTTTTTCTTCGGAGTCACCTAGTGCAG”, for which the binding signal is 8220 fluorescence intensity (a.u.).

On to “CCGCTGTTATTCCCTTTGTTGTTTTTTCTCAAGTAAATTTCGGAGTCACCTAGTGCAG”, for which the binding signal is 13200 fluorescence intensity (a.u.).

For the sequence “TCTCTCGCCGATTCCGCCACCGCCGCCGCGCCGCGCCTCGCGGAGTCACCTAGTGCAG”, the binding signal was 9420 fluorescence intensity (a.u.).

As to “GACGGTGGCCATTCTAATTCCTCTATTGCAGGGTCTAACTCGGAGTCACCTAGTGCAG”, the binding signal is 8310 fluorescence intensity (a.u.).

As for “TATATCCTATCTCTCACTTCACTCATATAGTGGTTAACTCCGGAGTCACCTAGTGCAG”, the binding signal is 9570 fluorescence intensity (a.u.).

In the case of “ACTTTTCTACACACATAAACTTCTAACTTTTTCATCACATCGGAGTCACCTAGTGCAG”, the binding signal is 13400 fluorescence intensity (a.u.).

For the sequence “GTAGTGCTGATGTTGTACTGTGTTTTTTTACCCGTTTTATCGGAGTCACCTAGTGCAG”, the binding signal was 11500 fluorescence intensity (a.u.).

As to “CCACCACCACCACGCCACGGCAGCCGCACCGCACCGCACCCGGAGTCACCTAGTGCAG”, the binding signal was 8390 fluorescence intensity (a.u.).

For “CACACCTCGCCTCCTCCTCGGCTTGGATCTCGCCGCATCACGGAGTCACCTAGTGCAG”, the binding signal was 8210 fluorescence intensity (a.u.).

With “AACGGTACCATCACCATCATTTATCATGGGCACAACTTGCCGGAGTCACCTAGTGCAG”, the binding signal is 8810 fluorescence intensity (a.u.).

For “CCTTCGTCGACCCTCCGCCGCCGCCGCCGCCGCCGCCGACCGGAGTCACCTAGTGCAG”, the binding signal is 8660 fluorescence intensity (a.u.).

In the case of “CAACATACAGGGAGTTTTTACCGGCCGCCCTCTACTCTCACGGAGTCACCTAGTGCAG”, the binding signal is 9800 fluorescence intensity (a.u.).

“GAGTTAGCCATGGCCTGTCAATTACTGGAACTCTGTTGTACGGAGTCACCTAGTGCAG”: the binding signal was 8220 fluorescence intensity (a.u.).

Regarding “GTTGCTTTTGCTGGAGTAGTACTTCTATTTATCTTCAAACCGGAGTCACCTAGTGCAG”, the binding signal is 9100 fluorescence intensity (a.u.).

On to “GGGCTTGCGATCGTGTTGTGTTGGGTTGGGTCTTGGGTTTCGGAGTCACCTAGTGCAG”, for which the binding signal is 29400 fluorescence intensity (a.u.).

Regarding “CTCAGTCGACCAATCGTTGATCGCCACGTCGGCTGTTCTTCGGAGTCACCTAGTGCAG”, the binding signal was 8350 fluorescence intensity (a.u.).

For “TTTTCGCATGTTTCTTTTCTTTTTTTTTCTTTTCTTTTCCCGGAGTCACCTAGTGCAG”, the binding signal was 16600 fluorescence intensity (a.u.).

On to “TTTTTTCTTTTTTTTTTTGTTTTTTCTCGCCTTTTTTTCCCGGAGTCACCTAGTGCAG”, for which the binding signal is 11900 fluorescence intensity (a.u.).

As for “CTGGTCAGTTGGTCTTGTGTTTTGGGCTTTTTCGGCCCGTCGGAGTCACCTAGTGCAG”, the binding signal is 12200 fluorescence intensity (a.u.).

Turning to “CATTTTCTTGGTTTGGTCTTTTTTATTGTTGGGTGTGTTTCGGAGTCACCTAGTGCAG”, the binding signal was 15500 fluorescence intensity (a.u.).

For the sequence “TTCGTGGTTTCGTTCAGCTTGATTTCGCTTGACACATCGACGGAGTCACCTAGTGCAG”, the binding signal was 9110 fluorescence intensity (a.u.).

Regarding “TGGTCTTGCCTCTCGCTTAGCCTTTTTGTTGCCTTGTGCTCGGAGTCACCTAGTGCAG”, the binding signal is 12300 fluorescence intensity (a.u.).

Turning to “CTGTAGTTGCCTTTGTTGGTCTTGGTTTTGCTGTTCTGGTCGGAGTCACCTAGTGCAG”, the binding signal is 9910 fluorescence intensity (a.u.).

Regarding “GGAGGGTCTGTTTTCTTGTGTGCGAGCCTTGCTAGTTGCTCGGAGTCACCTAGTGCAG”, the binding signal is 16500 fluorescence intensity (a.u.).

For “TGTTTTTTCCTTTTTTTTTCTTTTCTTTTTCTCTCTTCCCCGGAGTCACCTAGTGCAG”, the binding signal is 8200 fluorescence intensity (a.u.).

For “ATCTGTTCGTGGGTTGCTTGCTCAGTCGACCAATCGTTGACGGAGTCACCTAGTGCAG”, the binding signal is 19200 fluorescence intensity (a.u.).

For “AATGTGACCAAGCCAACTTAACTTATTATACTTCTTAGTTCGGAGTCACCTAGTGCAG”, the binding signal is 8680 fluorescence intensity (a.u.).

As to “ACTTATATTTTTTTAACGTTTGATTGTTCGTCTTATTAAACGGAGTCACCTAGTGCAG”, the binding signal is 9470 fluorescence intensity (a.u.).

With “AGGGGTGCTAATTGAGCCTATTTCGGGTGGGGCTCACTGACGGAGTCACCTAGTGCAG”, the binding signal was 15300 fluorescence intensity (a.u.).

For the origin of these results see publication PMC7819943, “Rice protein-binding microarrays: a tool to detect cis-acting elements near promoter regions in rice”.
